Only some compounds are listed: those with a hit (about 4.1% of all), similar ones and a draw of the others.
ssDAF-12 act – S. stercoralis DAF-12 nuclear receptor activators, primary screen, cell-based, luminescence, HEK293, GRIP1 co-expression, lit1-tk-luc | activation, % at 6.8 µM | 370,000 tested, 1% active | HEK293 ssDAF-12/GRIP1 lit1-tk-luc reporter; % of 3 µM dafachronic acid response | AID 652126, 2013 | Nuclear hormone receptor DAF-12 (Strongyloides stercoralis);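 active means activation above the mean over all tested compounds plus 3 SD, cut at about 0.9% in these data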;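 further: 0% = DMSO-only wells and 100% = 3 µM delta7-dafachronic acid wells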
hcDAF-12 act – H. contortus DAF-12 nuclear receptor activators, primary screen, cell-based, luminescence, HEK293, lit1-tk-luc reporter; activation, % at 6.8 µM; 370,000 tested, 1.4% active; AID 652067, 2013; HEK293 hcDAF-12 lit1-tk-luc reporter; 0% DMSO, 100% Δ7-dafachronic acid;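 active means activation above the mean of all tested compounds plus 3 SD, cut at about 5.5% in these data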;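 further: 100% = response to 3 µM Δ7-dafachronic acid high control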
DAX1 inh-1 – DAX1 (NR0B1) inhibitors on StAR promoter, primary screen, cell-based, luminescence, SF-1 (NR5A1), full-length DAX-1. AID 652010, 2013. 370,000 tested, 1.1% active. HEK293T StAR-luciferase reporter, SF-1/DAX-1 repression relief. inhibition, % at 6.8 µM;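 active means inhibition above the mean over all tested compounds plus 3 SD, cut at about 3.6% in these data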;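 further: 0% = DAX-1 cells with DMSO and 100% = cells lacking DAX-1 with DMSO; higher inhibition means more luminescence from relief of DAX-1 repression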
hgDAF-12 ag – H. glycines DAF-12 receptor agonists, primary screen, cell-based, luminescence, HEK293, GAL4 fusion, UAS-luciferase; AID 687014, 2013; HEK293 GAL4-hgDAF12 UAS-luciferase reporter, agonist luminescence; normalized to butyrate control; 370,000 tested, 1.8% active; Nuclear hormone receptor DAF-12 (Heterodera glycines), GAL4 fusion; activation, % at 6.8 µM;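 active means activation above a cutoff set at the mean of all screened compounds plus 3 SD, cut at about 10% in these data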;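 further: 0% = DMSO wells and 100% = sodium butyrate wells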
DAX1 inh-2 – DAX1 (NR0B1) inhibitors, primary screen, cell-based, HEK293, Gal4-DAX1, luciferase luminescence; 340,000 tested, 0.99% active; HEK293 Gal4-DAX1 luciferase reporter; inhibition, % at 6.75 µM;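 active means inhibition above the mean over all tested compounds plus 3 SD, cut at about 4.2% in these data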;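 further: 0% = DAX1-transfected cells with DMSO and 100% = empty-vector control cells with DMSO; inhibition shows as a rise in luminescence from relieved DAX1 repression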
Target sequence (P51843 207-470 limits assumed): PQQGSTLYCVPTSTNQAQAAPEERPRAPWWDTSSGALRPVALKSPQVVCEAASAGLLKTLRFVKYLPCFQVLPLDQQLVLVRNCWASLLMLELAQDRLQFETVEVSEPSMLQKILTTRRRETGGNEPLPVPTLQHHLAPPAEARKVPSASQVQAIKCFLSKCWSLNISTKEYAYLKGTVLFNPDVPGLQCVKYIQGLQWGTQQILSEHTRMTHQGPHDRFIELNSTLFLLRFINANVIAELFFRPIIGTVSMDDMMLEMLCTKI
* = called active by the depositor; / = no result given.

SMILES	ssDAF-12 act	hcDAF-12 act	DAX1 inh-1	hgDAF-12 ag	DAX1 inh-2
O=C(Nc1ccccc1Cl)c1ccc(Cl)cc1Cl	-1	-1	0	4	1
CS(=O)(=O)Nc1ccccc1C(=O)Nc1cc2c(cc1C(=O)O)OCCCO2	-1	1	0	1	0
O=C(NCSc1ccncn1)c1ccccc1	-1	-1	0	2	4.9*
C=CCc1c(C)nc2c(-c3ccccc3)cnn2c1N1CCOCC1	0	5.6*	3	10	4
O=C(O)CCC(=O)Nc1nc2nccc(-c3ccccc3)n2n1	-1	1	0	0	4.8*
CCOc1ccc(N=C(/C(C(=O)C(=O)N2CCOCC2)=C(\O)c2ccccc2)c2ccccc2)cc1	0	4	2	12*	4
O=C(Nc1cccc([N+](=O)[O-])c1)c1cnccn1	-1	-2	0	-2	-1
C[C@H]1[C@@H](OC(=O)Nc2cccc(C(F)(F)F)c2)CC[C@@]23CCCN2C(=O)CCC[C@@H]13	-2	-4	/	-1	/
COc1ccc(N2C(=O)C(CC(N)=O)N(NC(=O)CCc3ccccc3)C2=O)cc1 (centres undefined)	-1	1	0	-1	5.9*
O=C1c2ccccc2C(=O)C1c1ccncc1	0	5.6*	4.0*	8	0
O=C(COc1ccc(S(=O)(=O)N2CCOCC2)cc1)NCc1ccco1	1.6*	-2	0	0	0
Nc1ccc2c(c1)Cc1cc(Cl)c(Cl)cc1-2	0	1	-1	10	1
O=C(N/N=C/c1ccc(OCC(=O)N2CCCCC2)cc1)c1ccccc1O	1.7*	5	1	6	0
Nc1ccc(N2CCN(c3cccc(Cl)c3)CC2)cc1	-1	0	-1	0	0
CN(C)Cc1nnnn1-c1ccccc1	-1	0	0	-2	4.9*
S=C(Nc1ccc2c(c1)OCO2)NC1CCN(Cc2ccccc2)CC1	-2	1	-1	0	4.7*
COc1ccccc1CN[C@@H]1CC[C@@]23CCCN2C(=O)CCC[C@H]3C1	-1	2	/	4	/
O=C1/C(=C\c2ccccc2)CCc2c1[nH]c1ccccc21	0	6	-1	13*	-1
O=c1c2ccccc2sn1-c1ccc(S(=O)(=O)N2CCCC2)cc1	-1	-1	0	-3	1
COc1ccc2[nH]cc(C(=O)CN3CCC(C)CC3)c2c1	1.3*	3	1	7	3
Cc1cc(C)cc(NC(=O)C2CCCN(c3ncccn3)C2)c1 (centres undefined)	-1	-1	0	0	0
COC(=O)C(C)Nc1cccc(Br)c1 (centres undefined)	-2	0	0	-1	0
O=C1c2ccccc2C(=O)N1c1ccccc1	-2	-2	0	1	5.2*
COCCN1CCN(C(=O)c2cc(COc3ccc(Cl)cc3OC)on2)CC1	0	4	4.3*	6	1
O=[N+]([O-])c1ccccc1/C=C/C=N/N1CCCCC1	0	5	3	11*	7.3*
SMILES	ssDAF-12 act	hcDAF-12 act	DAX1 inh-1	hgDAF-12 ag	DAX1 inh-2
CC(C)(N[C@@H](Cc1c[nH]c2ccccc12)C(=O)NCCCc1ccccc1)C(=O)NCc1ccccc1	-2	1	/	1	/
CCCCCCCCN1C(=O)[C@@H](CC(=O)NCC2CCCCC2)C[C@@]2(C(=O)OC)C1=C[C@H](C1CCCC1)O[C@@H]2C	0	0	0	7	/
Cc1[nH]n(-c2ccccc2)c(=O)c1/C=N/O	-1	0	0	-2	0
COC(=O)[C@@]1(C(C)C)N=C(c2cc(OC)c(OC)c(OC)c2)[C@]2(O1)C(=O)N(Cc1cn(-c3ccccc3)nn1)c1cccc(Cl)c12	-1	-3	-2	-2	/
Cc1ccc2c(c1)N(CC(=O)NCCCN1C(C)CCCC1C)C(=O)c1cccnc1O2 (centres undefined)	-1	0	0	-2	4.8*
COC(=O)c1ccc(NC(=O)Nc2ccc(F)cc2F)cc1	-2	-1	0	13*	0
CC1CN/C(=C\C(=O)c2ccc(Cl)cc2)C(=O)N1 (centres undefined)	1	5	4	12*	1
CCn1ccc(C(=O)NC2=NCCS2)n1	1	1	2	7	0
O=C(N/N=C/c1cc2c(cc1[N+](=O)[O-])OCO2)c1ccc2c(c1)OCO2	-1	0	0	0	0
C[C@@H]1COc2cc(Br)ccc2S(=O)(=O)N1Cc1cn(CCC2OCCCO2)nn1	-2	-2	0	-4	/
O=C(C1=NN[C@@H]2C(=O)N(c3cccc(C(F)(F)F)c3)C(=O)[C@H]12)c1cnccn1	-1	0	0	0	7.3*
Cc1ccc(OCC(=O)NC(=S)Nc2cccc(C)n2)cc1	-1	2	0	0	7.8*
O=C(Nc1ccccc1)c1cc([N+](=O)[O-])ccc1Cl	0	5.8*	-1	0	0
CC(=O)NC(Cc1ccccc1)P(=O)(O)O (centres undefined)	-1	0	0	2	/
C[C@@H]1COc2cc(NCCO)ccc2S(=O)(=O)N1	-1	-1	1	-1	/
Cc1nc2sc(C(=O)NCc3nccs3)c(N)c2c(C)c1Cl	-1	1	1	4	/
CS(=O)(=O)N1CCc2cc(C(=O)Nc3ccccc3Cl)ccc21	-1	-1	1	3	21*
O=C(O)c1ccc(-n2c(-c3cc(C4CC4)[nH]n3)n[nH]c2=S)cc1	-1	-1	1	-1	4.6*
Brc1ccc(-c2csc(N3CCNCC3)n2)cc1	-2	3	/	0	/
c1ccc2oc(SCc3cn4ccccc4n3)nc2c1	-1	5.9*	3.7*	10	2
CC(C)C(OC(=O)c1ccccc1)c1nccc2ccccc12 (centres undefined)	0	5	1	4	4.2*
Cc1cc(C)c(NC(=O)C2CCCN2CCO)c(C)c1 (centres undefined)	-1	1	1	0	1
CCOC(=O)[C@@]12CCC3=C1N(CCC3)C(=O)[C@H](CC(=O)N1CCCCC1)C2	-1	-1	-1	-3	/

Screens (PubChem BioAssay)
